In PubChem BioAssay (NCATS):
Records with an inconclusive call do not appear. Where a call stands in place of a potency, no number is given. Unmarked numbers belong to inactive results. Activity calls are given as the source filed them. Calls follow the shape of the dose curve; as a rule, active = well fitted curve in the direction sought with a large enough effect; inconclusive = small, poorly fitted or top-dose-only effect, or another doubt; inactive = no such curve, though single readings can be large; an effect the other way counts as inactive or inconclusive.

Tests used:
[1] = molecular target: Rap guanine nucleotide exchange factor 3 (Homo sapiens) (UniProt O95398); assay: Confirmatory qHTS for agonist of cAMP-regulated guanine nucleotide exchange factor 3 (EPAC1) (AID 1645881);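 also: EPAC1 catalysed release of BODIPY-GDP from Rap1B seen as fluorescence loss; nearly all actives have a fitted effect of over 75% in size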
Sequence of Rap guanine nucleotide exchange factor 3 (Homo sapiens) (O95398 whole entry, looked up): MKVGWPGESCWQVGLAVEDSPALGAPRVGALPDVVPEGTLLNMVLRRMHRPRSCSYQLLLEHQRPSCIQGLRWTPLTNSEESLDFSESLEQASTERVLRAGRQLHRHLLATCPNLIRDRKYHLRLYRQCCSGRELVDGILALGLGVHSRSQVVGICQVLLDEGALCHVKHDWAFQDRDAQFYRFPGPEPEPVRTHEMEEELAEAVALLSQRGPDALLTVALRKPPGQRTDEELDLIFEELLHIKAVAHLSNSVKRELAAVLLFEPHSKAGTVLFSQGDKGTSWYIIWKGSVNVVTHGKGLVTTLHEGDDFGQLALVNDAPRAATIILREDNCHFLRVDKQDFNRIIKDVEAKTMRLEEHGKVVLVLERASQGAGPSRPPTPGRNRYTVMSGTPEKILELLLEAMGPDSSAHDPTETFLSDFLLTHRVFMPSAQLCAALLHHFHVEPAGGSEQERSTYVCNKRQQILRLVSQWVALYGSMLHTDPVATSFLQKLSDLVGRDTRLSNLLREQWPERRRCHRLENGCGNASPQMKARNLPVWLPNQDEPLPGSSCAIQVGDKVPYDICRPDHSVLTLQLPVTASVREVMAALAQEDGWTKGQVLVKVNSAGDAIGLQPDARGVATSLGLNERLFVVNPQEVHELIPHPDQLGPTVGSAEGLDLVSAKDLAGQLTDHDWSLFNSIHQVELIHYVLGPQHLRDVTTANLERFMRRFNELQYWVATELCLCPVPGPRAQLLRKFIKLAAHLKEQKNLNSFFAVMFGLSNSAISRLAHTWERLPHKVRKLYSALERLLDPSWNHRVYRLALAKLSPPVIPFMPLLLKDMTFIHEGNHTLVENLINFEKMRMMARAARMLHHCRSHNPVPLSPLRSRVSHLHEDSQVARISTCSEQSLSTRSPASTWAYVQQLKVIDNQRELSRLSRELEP

[2] = molecular target: Rap guanine nucleotide exchange factor 4 (Homo sapiens) (UniProt Q8WZA2); assay: Confirmatory qHTS for agonist of cAMP-regulated guanine nucleotide exchange factor 4 (EPAC2) (AID 1645884);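 also: nucleotide exchange releases bodipy-GDP from Rap1 and this lowers its fluorescence; nearly all actives have a fitted effect of over 65% in size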
Sequence of Rap guanine nucleotide exchange factor 4 (Homo sapiens) (Q8WZA2 whole entry, looked up): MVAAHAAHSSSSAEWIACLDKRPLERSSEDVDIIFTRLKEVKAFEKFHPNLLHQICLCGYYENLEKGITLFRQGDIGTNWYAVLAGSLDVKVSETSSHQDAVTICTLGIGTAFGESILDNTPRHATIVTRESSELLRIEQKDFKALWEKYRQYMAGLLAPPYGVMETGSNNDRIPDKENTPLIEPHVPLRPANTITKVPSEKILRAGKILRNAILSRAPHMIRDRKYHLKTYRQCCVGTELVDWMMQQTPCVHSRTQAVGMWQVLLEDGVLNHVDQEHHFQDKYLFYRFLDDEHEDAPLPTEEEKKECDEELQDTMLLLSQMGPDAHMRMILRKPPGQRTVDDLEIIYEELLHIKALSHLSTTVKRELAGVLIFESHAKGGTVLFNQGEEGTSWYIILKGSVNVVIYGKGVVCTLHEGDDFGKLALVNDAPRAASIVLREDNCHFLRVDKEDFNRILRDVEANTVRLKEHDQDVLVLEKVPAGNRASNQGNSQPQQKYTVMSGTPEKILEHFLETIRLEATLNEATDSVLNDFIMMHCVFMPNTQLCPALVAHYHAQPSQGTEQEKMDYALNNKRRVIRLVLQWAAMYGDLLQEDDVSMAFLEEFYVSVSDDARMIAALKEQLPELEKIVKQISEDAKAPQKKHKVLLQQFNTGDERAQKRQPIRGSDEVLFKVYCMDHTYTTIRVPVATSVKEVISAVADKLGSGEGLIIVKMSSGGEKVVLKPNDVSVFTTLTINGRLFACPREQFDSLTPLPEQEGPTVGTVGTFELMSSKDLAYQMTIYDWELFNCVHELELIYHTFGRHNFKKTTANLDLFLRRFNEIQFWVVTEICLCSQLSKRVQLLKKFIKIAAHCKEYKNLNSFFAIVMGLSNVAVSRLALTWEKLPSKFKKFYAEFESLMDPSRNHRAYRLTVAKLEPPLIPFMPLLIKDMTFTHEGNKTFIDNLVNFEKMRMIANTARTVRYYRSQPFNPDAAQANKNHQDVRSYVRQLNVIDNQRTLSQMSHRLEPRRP

[3] = molecular target: Rap guanine nucleotide exchange factor 4 (Homo sapiens) (UniProt Q8WZA2); assay: Confirmatory qHTS for antagonist of cAMP-regulated guanine nucleotide exchange factor 4 (EPAC2) (AID 1645885); also: nearly all actives have a fitted effect of over 25% in size; also: potency is read from the fitted curve at half-maximal effect
[4] = molecular target: Rap guanine nucleotide exchange factor 3 (Homo sapiens) (UniProt O95398); assay: Counterscreen qHTS for antagonist of cAMP-regulated guanine nucleotide exchange factor 3 (EPAC1) (AID 1645888);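 also: fluorescence loss as bound BODIPY-GDP is released from Rap1B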
In short: (§1)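 Rap1B-BODIPY-GDP 250 nM + GDP 50 uM; cpds 7-pt, final 9.74 nM–152 uM (activator mode) or from 7.32 nM upwards (inhibitor mode); RT; FI 480/540 nm at 5 and 30 min, then ± cAMP, reread.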

[5] = molecular target: Rap guanine nucleotide exchange factor 3 (Homo sapiens) (UniProt O95398); assay: Counterscreen qHTS for agonist of cAMP-regulated guanine nucleotide exchange factor 3 (EPAC1) (AID 1645889); also: nearly all actives have a fitted effect of over 40% in size
In short: as §1

Cn1c(=O)c(C(=O)NNC(=O)c2ccccc2Br)c(O)c2ccccc21
Potency [1]: inactive | activation [2]: 2.84% [at 17.1 µM, percent relative to cAMP agonist control] | Potency [3]: inactive | activity change, negative = inhibition [4]: -5.21% [at 30.8 µM] | activation [5]: 8.96% [at 30.8 µM]

CCCCC(CC)C(=O)Nc1ccc(Nc2ccccc2)cc1 (stereo not given)
Potency [1]: inactive | Potency [2]: inactive | Potency [3]: inactive | Potency [4]: inactive | Potency [5]: inactive

O=C(O)c1cc(-c2ccc(/C=C3/SC(=S)N(Cc4ccccc4)C3=O)o2)ccc1Cl
Potency [1]: inactive | activation [2]: -8.48% [at 17.1 µM, percent relative to cAMP agonist control] | Potency [3]: inactive | activity change, negative = inhibition [4]: -11.2% [at 30.8 µM] | activation [5]: 7.37% [at 30.8 µM]

CCOC(=O)Cc1csc(NC(=O)COc2ccc3ccccc3c2)n1
Potency [1]: inactive | activation [2]: 9.25% [at 17.1 µM, percent relative to cAMP agonist control] | Potency [3]: inactive | activity change, negative = inhibition [4]: 5.57% [at 30.8 µM] | activation [5]: 21.1% [at 30.8 µM]

COc1cc(NC2c3ncccc3C(=O)N2Cc2ccco2)cc(OC)c1 (stereo not given)
Potency [1]: inactive | Potency [2]: inactive | Potency [3]: inactive | Potency [4]: inactive | Potency [5]: inactive

CC1CC2(NC(=O)NC2=O)C(C)CN1C (stereo not given)
Potency [1]: inactive | Potency [2]: inactive | Potency [3]: inactive | Potency [4]: inactive | Potency [5]: inactive

CCOC(=O)C1=C(N)Oc2cc(O)ccc2C1c1ccccc1 (stereo not given)
Potency [1]: inactive | activation [2]: -4.25% [at 17.1 µM, percent relative to cAMP agonist control] | Potency [3]: inactive | activity change, negative = inhibition [4]: -7.53% [at 30.8 µM] | activation [5]: 10.8% [at 30.8 µM]

CC(C)(C)NC(=O)NC(=O)CN1CCN(S(=O)(=O)c2ccc3c(c2)CCCC3)CC1
Potency [1]: inactive | activation [2]: -5.51% [at 17.1 µM, percent relative to cAMP agonist control] | Potency [3]: inactive | activity change, negative = inhibition [4]: -44% [at 30.8 µM] | activation [5]: 6.75% [at 30.8 µM]

COc1ccc(C2CC(=O)C3=C(C2)NC(C)=C(C#N)C3c2ccc(N(C)C)cc2)cc1 (stereo not given)
Potency [1]: inactive | activation [2]: 6.82% [at 17.1 µM, percent relative to cAMP agonist control] | Potency [3]: inactive | activity change, negative = inhibition [4]: 0.0712% [at 30.8 µM] | activation [5]: 20% [at 30.8 µM]

COc1cc2c(c(OC)c1OC)-c1c(cc(OC)c(OC)c1OC)C[C@H](C)[C@H](C)C2
Potency [1]: inactive | activation [2]: 7.13% [at 17.1 µM, percent relative to cAMP agonist control] | Potency [3]: inactive | activity change, negative = inhibition [4]: -11.3% [at 30.8 µM] | activation [5]: 23.6% [at 30.8 µM]

CC(C)c1ccc(C2=CC(c3cccc(Cl)c3)n3ncnc3N2)cc1 (stereo not given)
Potency [1]: inactive | Potency [2]: inactive | outcome [3]: inactive [at 12.7 µM] | Potency [4]: inactive | Potency [5]: inactive

Cc1ccc(/C=C(\CCC(=O)O)c2nc3ccccc3s2)cc1[N+](=O)[O-]
Potency [1]: inactive | activation [2]: 6.79% [at 17.1 µM, percent relative to cAMP agonist control] | Potency [3]: inactive | activity change, negative = inhibition [4]: -11.2% [at 30.8 µM] | activation [5]: 0.0676% [at 30.8 µM]

CS(=O)(=O)c1ccc(C(=O)OCc2nnc(-c3ccccc3)o2)cc1[N+](=O)[O-]
Potency [1]: inactive | Potency [2]: inactive | Potency [3]: inactive | Potency [4]: inactive | Potency [5]: inactive

CN(CC(=O)Nc1ccc(Cl)c(C(F)(F)F)c1)C(=O)Cc1c[nH]c2ccccc12
Potency [1]: inactive | activation [2]: 5.51% [at 17.1 µM, percent relative to cAMP agonist control] | Potency [3]: inactive | activity change, negative = inhibition [4]: -15.4% [at 30.8 µM] | activation [5]: 36.2% [at 30.8 µM]

O=C1CC(c2ccccc2)=NN1c1nc(-c2ccccc2)cs1
Potency [1]: inactive | Potency [2]: inactive | Potency [3]: inactive | Potency [4]: inactive | Potency [5]: inactive

CCCCC(CC)C(=O)Oc1ccc(O)c(C(C)(C)C)c1 (stereo not given)
Potency [1]: inactive | activation [2]: -3.79% [at 17.1 µM, percent relative to cAMP agonist control] | Potency [3]: inactive | activity change, negative = inhibition [4]: 0.29% [at 30.8 µM] | activation [5]: -16.7% [at 30.8 µM]

Cn1c(SCC(=O)Nc2ccc(C(=O)O)cc2)nc2scc(-c3ccccc3Cl)c2c1=O
Potency [1]: inactive | Potency [2]: inactive | Potency [3]: 42.6 µM (active) | Potency [4]: inactive | Potency [5]: inactive

COc1cccc2sc(N(CCCN(C)C)C(=O)C(c3ccccc3)c3ccccc3)nc12
Potency [1]: inactive | activation [2]: 7.29% [at 17.1 µM, percent relative to cAMP agonist control] | Potency [3]: inactive | activity change, negative = inhibition [4]: -0.182% [at 30.8 µM] | activation [5]: 23.9% [at 30.8 µM]

CCC(CC)c1nnc(NC(=O)CSCc2c(C)noc2C)s1
Potency [1]: inactive | Potency [2]: inactive | Potency [3]: inactive | Potency [4]: inactive | Potency [5]: inactive

CCO[C@@H]1OC(C(=O)N2CCN(Cc3ccc4c(c3)OCO4)CC2)=C[C@H](C2CCCCC2)[C@H]1CCCO
Potency [1]: inactive | Potency [2]: inactive | Potency [3]: inactive | Potency [4]: inactive | Potency [5]: inactive

N#Cc1c(-c2ccccc2)c(C#N)c2nc3ccccc3n2c1N
Potency [1]: inactive | Potency [2]: inactive | Potency [3]: 84.9 µM (active) | Potency [4]: inactive | Potency [5]: inactive

Cc1ccc2nc3sc(C(=O)Nc4c(C)[nH]c(=O)[nH]c4=O)c(N)c3cc2c1
Potency [1]: inactive | activation [2]: 4.59% [at 17.1 µM, percent relative to cAMP agonist control] | Potency [3]: inactive | activity change, negative = inhibition [4]: 2.13% [at 30.8 µM] | activation [5]: 5.21% [at 30.8 µM]

O=C(NNc1cc(Br)c(O)c(Br)c1)c1ccccc1
Potency [1]: inactive | activation [2]: -6.77% [at 17.1 µM, percent relative to cAMP agonist control] | Potency [3]: inactive | activity change, negative = inhibition [4]: -6.86% [at 30.8 µM] | activation [5]: 11.6% [at 30.8 µM]

CCOC(=O)C(C)Sc1nc(-c2ccco2)cc(C(F)(F)F)c1C#N (stereo not given)
Potency [1]: inactive | activation [2]: 0.901% [at 17.1 µM, percent relative to cAMP agonist control] | Potency [3]: inactive | activity change, negative = inhibition [4]: -10.8% [at 30.8 µM] | activation [5]: 0.691% [at 30.8 µM]

COc1ccc(C(CNC(=O)c2cccc(S(=O)(=O)Nc3ccc(C)cc3)c2)N2CCOCC2)cc1 (stereo not given)
Potency [1]: inactive | Potency [2]: inactive | Potency [3]: inactive | Potency [4]: inactive | Potency [5]: inactive

Cc1ccc(C(=O)Cc2ccccc2)c(O)c1
Potency [1]: inactive | activation [2]: 0.272% [at 17.1 µM, percent relative to cAMP agonist control] | Potency [3]: inactive | activity change, negative = inhibition [4]: -3.71% [at 30.8 µM] | activation [5]: 23.4% [at 30.8 µM]

CCOC(=O)COc1ccc(/C=C(\C#N)c2nc3ccc(C)cc3[nH]2)cc1OC
Potency [1]: inactive | Potency [2]: inactive | Potency [3]: inactive | Potency [4]: inactive | Potency [5]: inactive

COc1ccccc1Cc1c(-c2ccco2)nc2cc(C)c(Br)c(C)n12
Potency [1]: inactive | activation [2]: 3.49% [at 17.1 µM, percent relative to cAMP agonist control] | Potency [3]: inactive | activity change, negative = inhibition [4]: -0.951% [at 30.8 µM] | activation [5]: 13.6% [at 30.8 µM]

CC(C)(C)NC(=O)C(c1ccc(C#N)cc1)n1c(=O)c(-c2ccco2)nc2ccccc21 (stereo not given)
Potency [1]: inactive | Potency [2]: inactive | Potency [3]: inactive | Potency [4]: inactive | Potency [5]: inactive

O=C(NCC(c1ccco1)N1CCCCC1)c1cccc(NS(=O)(=O)c2ccc(Br)cc2)c1 (stereo not given)
Potency [1]: inactive | activation [2]: -6.31% [at 17.1 µM, percent relative to cAMP agonist control] | Potency [3]: inactive | activity change, negative = inhibition [4]: -11.8% [at 30.8 µM] | activation [5]: 29.4% [at 30.8 µM]

CCOc1cc(/C=C2/SC(=S)N(CC(=O)O)C2=O)ccc1OC(=O)c1cccs1
Potency [1]: inactive | Potency [2]: inactive | Potency [3]: inactive | Potency [4]: inactive | Potency [5]: inactive

COc1ccc(NC(=O)CSc2nc3sc4c(c3c(=O)n2-c2ccc(OC)cc2)CCN(C)C4)cc1
Potency [1]: inactive | activation [2]: -8.15% [at 17.1 µM, percent relative to cAMP agonist control] | Potency [3]: inactive | activity change, negative = inhibition [4]: -8.97% [at 30.8 µM] | activation [5]: 31.5% [at 30.8 µM]

Cc1cccc(NC(=O)c2ccc(-n3cncn3)c([N+](=O)[O-])c2)c1
Potency [1]: inactive | activation [2]: 2.79% [at 17.1 µM, percent relative to cAMP agonist control] | Potency [3]: inactive | activity change, negative = inhibition [4]: -21.4% [at 30.8 µM] | activation [5]: 23.9% [at 30.8 µM]

CCc1cc(C(=O)N=Nc2c(O)[nH]c3ccc([N+](=O)[O-])cc23)c2ccccc2n1
Potency [1]: inactive | Potency [2]: inactive | Potency [3]: inactive | Potency [4]: inactive | Potency [5]: inactive

CC(C)C[C@H]1COCCS(=O)(=O)N1Cc1cccc(Cl)c1
Potency [1]: inactive | activation [2]: 5.51% [at 17.1 µM, percent relative to cAMP agonist control] | Potency [3]: inactive | activity change, negative = inhibition [4]: -14.3% [at 30.8 µM] | activation [5]: 2.08% [at 30.8 µM]

CC(=O)c1sc2nc(-c3ccco3)ccc2c1N
Potency [1]: inactive | Potency [2]: inactive | Potency [3]: inactive | Potency [4]: inactive | Potency [5]: inactive

O=C(O)CN1C(=O)/C(=C\C(Br)=C\c2ccccc2)SC1=S
Potency [1]: inactive | activation [2]: 6.32% [at 17.1 µM, percent relative to cAMP agonist control] | Potency [3]: inactive | activity change, negative = inhibition [4]: 0.657% [at 30.8 µM] | activation [5]: 8.49% [at 30.8 µM]

CC(C)(C)c1ccc(Cn2nnc3c(=O)[nH]c(C4CCN(C(=O)Cc5cccs5)CC4)nc32)cc1
Potency [1]: inactive | Potency [2]: inactive | Potency [3]: inactive | Potency [4]: inactive | Potency [5]: inactive

CC(C)CCNc1c(-c2cccs2)nc2ccccn12
Potency [1]: inactive | Potency [2]: inactive | Potency [3]: inactive | Potency [4]: inactive | Potency [5]: inactive

Cc1ccc(CSC2=NCCN2S(=O)(=O)c2ccc(F)cc2)cc1
Potency [1]: inactive | activation [2]: 1.66% [at 17.1 µM, percent relative to cAMP agonist control] | Potency [3]: inactive | activity change, negative = inhibition [4]: -7.41% [at 30.8 µM] | activation [5]: 4.55% [at 30.8 µM]
